# Screens as filed in PubChem BioAssay.
# DAX1 inh-1 – inhibitors of DAX1 repression of SF-1 activated StAR promoter | HEK293T StAR-luciferase reporter, SF-1/DAX-1 repression relief | inhibition, % at 6.8 µM | 370,000 compounds, 1.1% hits;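 active means inhibition above the mean over all tested compounds plus 3 SD, cut at about 3.6% in these data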;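 further: 0% = DAX-1 cells with DMSO and 100% = cells lacking DAX-1 with DMSO; higher inhibition means more luminescence from relief of DAX-1 repression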
# DAX1 inh-2 – NR0B1 (DAX1) inhibition | inhibition, % at 6.75 µM | P51843 | AID 504766 | 340,000 compounds, 0.99% hits | HEK293 Gal4-DAX1 luciferase reporter, luminescence;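 active means inhibition above the mean over all tested compounds plus 3 SD, cut at about 4.2% in these data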;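 further: 0% = DAX1-transfected cells with DMSO and 100% = empty-vector control cells with DMSO; inhibition shows as a rise in luminescence from relieved DAX1 repression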
# AHR activator – activators of human aryl hydrocarbon receptor. P35869. AHR-responsive luciferase reporter cells, luminescence. activation, % at 5 µM. 320,000 compounds, 2.5% hits. AID 2796; in the data active means activation above about 47%;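 further: 0% = vehicle wells and 100% = reference agonist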
# Target sequence (P35869 whole entry, looked up): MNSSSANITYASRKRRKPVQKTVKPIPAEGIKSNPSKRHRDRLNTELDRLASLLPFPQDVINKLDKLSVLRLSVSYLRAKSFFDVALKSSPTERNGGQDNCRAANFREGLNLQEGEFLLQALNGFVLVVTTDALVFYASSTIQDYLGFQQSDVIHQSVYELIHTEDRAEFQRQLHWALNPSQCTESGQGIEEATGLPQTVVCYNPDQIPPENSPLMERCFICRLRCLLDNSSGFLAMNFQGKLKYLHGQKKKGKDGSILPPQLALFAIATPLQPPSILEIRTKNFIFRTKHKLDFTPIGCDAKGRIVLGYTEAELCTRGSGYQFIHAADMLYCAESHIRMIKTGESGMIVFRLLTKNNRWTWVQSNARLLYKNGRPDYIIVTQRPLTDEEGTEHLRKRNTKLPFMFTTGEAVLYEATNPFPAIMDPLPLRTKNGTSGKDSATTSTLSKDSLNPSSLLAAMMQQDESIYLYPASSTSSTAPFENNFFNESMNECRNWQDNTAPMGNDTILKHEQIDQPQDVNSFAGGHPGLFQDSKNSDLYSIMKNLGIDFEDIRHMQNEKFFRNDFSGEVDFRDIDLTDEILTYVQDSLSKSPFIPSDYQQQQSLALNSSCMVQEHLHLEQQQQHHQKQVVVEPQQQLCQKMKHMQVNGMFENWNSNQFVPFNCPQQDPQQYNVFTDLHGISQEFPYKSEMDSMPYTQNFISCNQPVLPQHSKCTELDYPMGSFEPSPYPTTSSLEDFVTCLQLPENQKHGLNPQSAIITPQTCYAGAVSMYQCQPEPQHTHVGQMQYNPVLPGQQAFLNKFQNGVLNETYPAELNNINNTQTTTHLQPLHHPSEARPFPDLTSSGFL
# hgDAF12 agonist – agonists of H. glycines DAF-12 nuclear receptor | HEK293 GAL4-hgDAF12 UAS-luciferase reporter, agonist luminescence; normalized to butyrate control | activation, % at 6.8 µM | 370,000 compounds, 1.8% hits | AID 687014;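 active means activation above a cutoff set at the mean of all screened compounds plus 3 SD, cut at about 10% in these data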;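 further: 0% = DMSO wells and 100% = sodium butyrate wells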
# ssDAF-12 act – activates DAF-12 receptor from parasite S. stercoralis. HEK293 ssDAF-12/GRIP1 lit1-tk-luc reporter, luminescence; % of 3 µM dafachronic acid response. activation, % at 6.8 µM. 370,000 compounds, 1% hits;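 active means activation above the mean over all tested compounds plus 3 SD, cut at about 0.9% in these data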;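 further: 0% = DMSO-only wells and 100% = 3 µM delta7-dafachronic acid wells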
# hcDAF12 agonist – activates DAF-12 receptor from parasite H. contortus. HEK293 hcDAF-12 lit1-tk-luc reporter, luminescence; 0% DMSO, 100% Δ7-dafachronic acid. activation, % at 6.8 µM. 370,000 compounds, 1.4% hits. AID 652067;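 active means activation above the mean of all tested compounds plus 3 SD, cut at about 5.5% in these data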;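 further: 100% = response to 3 µM Δ7-dafachronic acid high control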
# AHR act cf – confirmation of human aryl hydrocarbon receptor activators | AID 2845 | shares compounds with AHR activator | activation, % at 9 µM | 2,300 compounds, 87% hits | human cells, AHR-responsive luciferase reporter, luminescence; in the data active means activation above about 49%;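 further: HepG2 hepatoma cells carrying a DRE-driven firefly luciferase reporter; 0% = vehicle wells and 100% = reference agonist wells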
# PXR act counter – counter-screen for AHR activators: human PXR activators; shares compounds with AHR activator; cell-based PXR reporter, luciferase luminescence; activation, % at 11.6 µM; 2,300 compounds, 88% hits; AID 434939; in the data active means activation above about 11%;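 further: human hepatoma DPX-2 cells expressing full-length human PXR; 0% = DMSO and 100% = reference agonist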
# DAX1 conf – NR0B1 (human) inhibition, confirmation. 2,400 compounds, 87% hits. HEK293T StAR-promoter luciferase reporter, SF-1/DAX-1 repression. inhibition, % at 6.8 µM. shares compounds with DAX1 inh-1;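 active means inhibition above the average of every tested compound plus 3 SD, cut at about 3.8% in these data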;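 further: 0% = DAX-1 cells with DMSO and 100% = no DAX-1 control cells with DMSO; active compounds raise luminescence by relieving repression of the StAR reporter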
# SF1 AF2mut Luc – nonselective inhibitor or artifact in SF-1 mutant DAX1 counter-screen; HEK293 StAR-luciferase, SF-1 AF2 mutant, luminescence; AID 652136; shares compounds with DAX1 inh-1; inhibition, % at 6.8 µM; 2,400 compounds, 78% hits;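 active means inhibition above the mean of all tested compounds plus 3 SD, cut at about 3% in these data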;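 further: 0% = DAX-1 transfected cells with DMSO and 100% = cells without DAX-1 with DMSO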
# LXRb hcDAF ctr – counter-screen for hcDAF-12 agonists: agonists of human LXR-beta. activation, % at 6.8 µM. shares compounds with hcDAF12 agonist. AID 743027. 3,400 tested, under 10 active. HEK293 Gal4-LXR tk-luc reporter, luminescence, 24 h; normalized: DMSO 0%, positive control 100%;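 active means mean percent activation of the reporter above a cutoff set as the average over tested compounds plus their standard deviation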
# hcDAF12 ag – hcDAF-12 agonism, confirmation assay; shares compounds with hcDAF12 agonist; 3,400 compounds, 61% hits; HEK293 hcDAF-12 lit1-tk-luc reporter, luminescence; % of Δ7-dafachronic acid response; activation, % at 6.8 µM;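 active means mean activation across triplicate tests above the threshold derived from the earlier primary screen, cut at about 5.5% in these data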;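 further: 0% = DMSO only wells and 100% = 3 µM Δ7-dafachronic acid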
# hgDAF12 ag – confirmation of H. glycines DAF-12 agonists | shares compounds with hgDAF12 agonist | HEK293 GAL4-hgDAF12 luciferase reporter, agonist mode; percent of butyrate response | activation, % at 6.8 µM | 3,300 compounds, 80% hits | AID 743050;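 active means mean activation over triplicate wells above the hit cutoff derived from the earlier primary screen, cut at about 11% in these data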;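 further: 0% = DMSO low control and 100% = 2 mM sodium butyrate high control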
# LXR ag 2 – counter-screen for DAF-12 agonists: agonists of human LXR-beta. shares compounds with hgDAF12 agonist. HEK293 Gal4-LXR luciferase reporter, 24 h. activation, % at 6.8 µM. 3,300 tested, under 10 active;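 active means mean activation of the triplicate above a set limit carried over from the primary screen, none filed active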
# * hit, by the source's call; · = no result shown. Most compounds without a hit are left out; they make up all but 5.7% or so of the library.
SMILES,DAX1 inh-1,DAX1 inh-2,AHR activator,hgDAF12 agonist,ssDAF-12 act,hcDAF12 agonist,DAX1 conf,SF1 AF2mut Luc,others
CC(C)Nc1ncnc2c1cnn2-c1ccc(Cl)cc1,4.8*,-1,-13,16*,1,4,11*,3,hgDAF12 ag=4;LXR ag 2=1
CC(C)(C)NC(=O)C(c1cc2ccccc2o1)n1c(=O)c(-c2ccco2)nc2ccccc21 (stereo not drawn),3,·,·,8,0,5,·,·,
O=C(Cn1cc([N+](=O)[O-])cn1)NCCc1nc2ccccc2[nH]1,1,1,1,4,-1,0,·,·,
Cc1ccnc(Nc2nc(-c3ccccc3)cs2)c1,1,4,163*,15*,1,7.8*,·,·,AHR act cf=89*;PXR act counter=48*;LXRb hcDAF ctr=2;hcDAF12 ag=5.9*;hgDAF12 ag=15*;LXR ag 2=1
COC(=O)c1ccc(-c2n[nH]c(=O)c3ccccc23)cc1,0,0,0,0,-1,-2,·,·,
O=C(Nc1ccc2c(c1)OCO2)C(=O)c1c[nH]c2ccccc12,18*,2,84*,13*,1,9.3*,17*,6.5*,AHR act cf=70*;PXR act counter=38*;hgDAF12 ag=19*;LXR ag 2=1
COc1cc(Cl)c(NC2=CC(=O)C(=O)c3ccccc32)c(OC)c1,-4,0,29,-1,-1,2,·,·,
Nc1nc(Nc2ccccc2)sc1C(=O)c1ccccc1,1,-1,8,7,-2,-2,·,·,
O=C(Nc1cccc(C(F)(F)F)c1)c1ccc(-c2ccc(F)c(F)c2)c2ccoc12,0,·,·,0,-1,-1,·,·,
O=[N+]([O-])c1cccc2ccc(/C=C/c3ccc(C(F)(F)F)cc3)nc12,0,0,82*,2,0,7.6*,·,·,AHR act cf=96*;PXR act counter=15*;LXRb hcDAF ctr=0;hcDAF12 ag=2
O=C(Nc1ccc2c(c1)OCO2)c1ccccc1,2,1,101*,16*,0,9.3*,·,·,AHR act cf=52*;PXR act counter=24*;LXRb hcDAF ctr=1;hcDAF12 ag=4;hgDAF12 ag=18*;LXR ag 2=1
CCc1sc(C(=O)Nc2ncccc2O)cc1C,22*,-2,·,22*,1.0*,7.9*,15*,6.2*,LXRb hcDAF ctr=1;hcDAF12 ag=7.9*;hgDAF12 ag=26*;LXR ag 2=1
C[C@H](CO)N1C[C@H](C)[C@@H](CN(C)C(=O)NC2CCCC2)Oc2cc(Br)ccc2S1(=O)=O,1,1,·,-2,-1,-2,·,·,
CCc1ccc(Nc2ncc3c(n2)CC(c2ccc(OC)cc2)CC3=O)cc1 (stereo not drawn),-1,0,8,-1,-1,1,·,·,
C[C@@H](NC(=O)c1[nH]cnc1C(=O)Nc1ccon1)c1ccccc1,-1,1,6,-1,-1,0,·,·,
CC1=C(CC(=O)NCC(=O)NCC(=O)O)c2cc(F)ccc2/C1=C/c1ccc(S(C)=O)cc1 (stereo not drawn),0,1,·,0,-1,-1,·,·,
O=C(NCC1CCOCC1)c1ccc(-c2ccc(F)c(F)c2)c2ccoc12,-1,·,·,0,-2,-2,·,·,
COC(=O)c1cc(N/C(N)=N/c2nc(C)cc(C)n2)cc(C(=O)OC)c1,-1,-1,·,-2,-1,4,·,·,
Cc1ccccc1C=Nc1ccccc1C(N)=O,-3,-2,-1,-1,-1,-3,·,·,
CN1c2ccccc2C(=O)NC1c1ccc(Cl)cc1 (stereo not drawn),0,0,1,-1,-1,-1,·,·,
Clc1ccccc1Nc1nc(-c2cccnc2)cs1,3.7*,9.5*,114*,34*,1.1*,11*,·,·,AHR act cf=129*;PXR act counter=16*;LXRb hcDAF ctr=2;hcDAF12 ag=7.3*;hgDAF12 ag=24*;LXR ag 2=1
CC(=O)c1c(C)[nH]c(C(=O)OCc2ccc(Br)cc2)c1C,-1,-1,19,0,-1,-2,·,·,
Cc1ccc(NCc2nc3ccccc3n2C)cc1,6.3*,3,80*,14*,3.5*,15*,15*,8.2*,AHR act cf=66*;PXR act counter=12*;LXRb hcDAF ctr=1;hcDAF12 ag=17*;hgDAF12 ag=18*;LXR ag 2=1
Cn1cnc(S(=O)(=O)N2CCCCC2c2cc(C(=O)Nc3ccccc3Cl)no2)c1 (stereo not drawn),-1,·,·,1,-1,-1,·,·,
COCCCNC(=O)C[C@H]1C[C@@]2(C(=O)OC)C(=C[C@H](C3CCCC3)O[C@@H]2C)N(Cc2ccco2)C1=O,-1,·,·,0,-1,-2,·,·,
SMILES,DAX1 inh-1,DAX1 inh-2,AHR activator,hgDAF12 agonist,ssDAF-12 act,hcDAF12 agonist,DAX1 conf,SF1 AF2mut Luc,others
CCOc1ccc2nc(NC(=O)Nc3cccs3)sc2c1,9.2*,3,96*,27*,1,7.9*,19*,13*,AHR act cf=90*;PXR act counter=12*;LXRb hcDAF ctr=2;hcDAF12 ag=5;hgDAF12 ag=27*;LXR ag 2=1
Fc1ccc(-c2csc(Nc3ccccn3)n2)cc1,2,3,83*,20*,4.3*,21*,·,·,AHR act cf=107*;PXR act counter=18*;LXRb hcDAF ctr=2;hcDAF12 ag=16*;hgDAF12 ag=26*;LXR ag 2=1
COc1ccc(NC(=O)c2cc3ccccc3cc2OC)cc1,2,4,96*,15*,3.2*,12*,·,·,AHR act cf=66*;PXR act counter=12*;LXRb hcDAF ctr=1;hcDAF12 ag=12*;hgDAF12 ag=17*;LXR ag 2=1
CSc1ccc(/C=N/Nc2ccc(Cl)c(C(=O)O)c2)cc1,6.7*,1,12,14*,0,5,17*,5.9*,hgDAF12 ag=29*;LXR ag 2=1
Cc1nn(-c2ccccc2)c(C)c1/C=N/Nc1nc2ccccc2[nH]1,6.4*,1,181*,22*,1.8*,9.1*,17*,8.5*,AHR act cf=34;PXR act counter=26*;LXRb hcDAF ctr=2;hcDAF12 ag=8.9*;hgDAF12 ag=17*;LXR ag 2=1
COc1cccc(CN(c2ccccc2C(=O)O)S(=O)(=O)c2ccc(C)cc2)c1,0,0,·,1,-1,-1,·,·,
O=C(CCCc1ccccc1)Nc1ccc2c(c1)OCCO2,6.1*,1,2,22*,1,8.2*,9.0*,4.9*,LXRb hcDAF ctr=1;hcDAF12 ag=9.1*;hgDAF12 ag=15*;LXR ag 2=1
CC1=Nc2ccccc2N=C(N)C1c1ccccc1 (stereo not drawn),5.1*,1,27,18*,1.5*,7.4*,3.7*,4.3*,LXRb hcDAF ctr=0;hcDAF12 ag=3;hgDAF12 ag=13*;LXR ag 2=0
CC(C)(C)c1ccc(NC(=O)Nc2ccc(OCC(=O)N3CCOCC3)cc2)cc1,5.1*,0,7,15*,-1,6.4*,7.8*,4.5*,hgDAF12 ag=22*;LXR ag 2=1
